This is an account of results in PubChem BioAssay (NCI).

SMILES strings stand for the structures. Where “and” joins values, the source holds several entries; their conditions need not be identical. Equal entries are not always repeated. This is part of a sample that, as a whole, favours compounds with a hit. Of some 79,000 tested, about 15% had one in any assay. Some structures have more than one record in an assay (separate samples or runs), and their calls can disagree. Calls of active or inactive are those of the source. Rule as the data show it: active = growth inhibition above about 70%; inactive = the rest.

Test [1] can be described thus: NCI Yeast Anticancer Drug Screen. Data for the rad50 strain (AID 155).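 Also: 0% = growth of vehicle-only cultures of the same strain.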 To be noted: S. cerevisiae rad50 strain growth inhibition, stronger effect = higher value. In a few lines: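 Readout: growth inhibition relative to vehicle-treated cultures. Compound exposure was carried out in a genetically defined yeast strain deficient in DNA damage repair.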
Test [2] is described as follows: NCI Yeast Anticancer Drug Screen. Data for the mec2-1 strain (AID 157). As to conditions: S. cerevisiae mec2-1 strain, stronger effect = higher value. A digest of the protocol: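 mec2-1 yeast strain, carrying an alteration in DNA damage repair or cell cycle control, was exposed to compounds; growth inhibition was measured relative to vehicle-treated controls.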
Test [3] is described as follows: NCI Yeast Anticancer Drug Screen. Data for the sgs1 mgt1 strain (AID 161).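 Also: 0% = growth of cultures given vehicle only.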 To be noted: S. cerevisiae sgs1 mgt1 strain, stronger effect = higher value. In a few lines: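 This yeast growth screen uses a strain with defined DNA-repair lesions; compound-treated growth is compared with vehicle-treated growth.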
Test [4] can be described thus: NCI Yeast Anticancer Drug Screen. Data for the cln2 rad14 strain (AID 165).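 Also: 0% = growth equal to vehicle treated cultures.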 To be noted: S. cerevisiae cln2 rad14 strain, stronger effect = higher value. A digest of the protocol:
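Yeast carrying cln2 and rad14 alterations (cell cycle control and DNA damage repair) were exposed to compounds. Growth inhibition was measured against vehicle-treated controls.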

Test [5] can be described thus: NCI Yeast Anticancer Drug Screen. Data for the bub3 strain (AID 167). As to conditions: S. cerevisiae bub3 mutant strain, stronger effect = higher value. In a few lines:
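Readout: yeast growth inhibition, expressed relative to vehicle-only wells. The test organism is a mutant strain from a panel with lesions in DNA repair or checkpoint genes.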

Test [6] in a line: NCI Yeast Anticancer Drug Screen. Data for the mlh1 rad18 strain (AID 175). As to conditions: S. cerevisiae mlh1 rad18 strain growth inhibition, stronger effect = higher value. A digest of the protocol:
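Growth inhibition of the yeast strain was measured after compound exposure and expressed relative to vehicle-treated controls. The strain carries defined defects in DNA damage repair.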

[7] abbreviates: at 5.0 µM (retest, dose inferred, filed as 0.5).
The mark [8] stands for this setting: at 50.0 µM (retest, dose inferred, filed as 5.0).

Consider `CC(C)(C)OOC(=O)c1ccccc1`, for which the growth inhibition is 26% (inactive) in test [1] (setting [7]); 99% (active) in test [1] (setting [8]); 37.6% (inactive) in test [1] (at 50.0 µM); 11% (inactive) in test [2] (setting [7]); 99% (active) in test [2] (setting [8]); 18.4% (inactive) in test [2] (at 50.0 µM). The growth inhibition is 14% (inactive) in test [3] (setting [7]); 93% (active) in test [3] (setting [8]); 29% (inactive) in test [3] (at 50.0 µM); 14% (inactive) in test [4] (setting [7]); 99% (active) in test [4] (setting [8]); 0.5% (inactive) in test [4] (at 50.0 µM). The growth inhibition is 3% (inactive) in test [5] (setting [7]); 99% (active) in test [5] (setting [8]); 3.1% (inactive) in test [5] (at 50.0 µM); 26% (inactive) in test [6] (setting [7]); 99% (active) in test [6] (setting [8]); 75.3% (active) in test [6] (at 50.0 µM).
Consider `S=c1[nH]c2ccccc2s1`, for which the growth inhibition in test [1] (setting [7]) is -8% (inactive); in test [1] (setting [8]), 45% (inactive); in test [1] (at 50.0 µM), 3.25% (inactive) and 53.4% (inactive); in test [2] (setting [7]), -7% (inactive); in test [2] (setting [8]), 52% (inactive); in test [2] (at 50.0 µM) it was -22.3% (inactive) and 30.1% (inactive). The growth inhibition in test [3] (setting [7]) was -3% (inactive); in test [3] (setting [8]), 51% (inactive); in test [3] (at 50.0 µM), 15.8% (inactive) and 62% (inactive); in test [4] (setting [7]), -12% (inactive); in test [4] (setting [8]), 1% (inactive); in test [4] (at 50.0 µM) it was -11.1% (inactive) and 11.7% (inactive). The growth inhibition is -4% (inactive) in test [5] (setting [7]); 29% (inactive) in test [5] (setting [8]); 8.85% (inactive) and 55.8% (inactive) in test [5] (at 50.0 µM); -7% (inactive) in test [6] (setting [7]); 38% (inactive) in test [6] (setting [8]); 4.95% (inactive) and 71.9% (active) in test [6] (at 50.0 µM).
Consider `CC(=O)C(CN(C)C)C(c1ccccc1)c1c(O)c2ccccc2oc1=O` (centres undefined), for which the growth inhibition in test [1] (setting [7]) is 22% (inactive); in test [1] (setting [8]) it was 22% (inactive); in test [1] (at 50.0 µM) it was 65.7% (inactive); in test [2] (setting [7]), 20% (inactive); in test [2] (setting [8]) it was 20% (inactive); in test [2] (at 50.0 µM), 54.4% (inactive). Besides, the growth inhibition in test [3] (setting [7]) is 4% (inactive); in test [3] (setting [8]), 4% (inactive); in test [3] (at 50.0 µM), 70.8% (active); in test [4] (setting [7]), -4% (inactive); in test [4] (setting [8]), -4% (inactive); in test [4] (at 50.0 µM), 64% (inactive). Also, the growth inhibition in test [5] (setting [7]) was 13% (inactive); in test [5] (setting [8]), 13% (inactive); in test [5] (at 50.0 µM) it was 59.6% (inactive); in test [6] (setting [7]), 17% (inactive); in test [6] (setting [8]) it was 17% (inactive); in test [6] (at 50.0 µM) it was 64.2% (inactive).
Take `COc1cc(C(=O)CCN(CCCl)CCCl)cc(OC)c1OC`: the growth inhibition in test [1] (setting [7]) is -1% (inactive); in test [1] (setting [8]), 68% (inactive); in test [1] (at 50.0 µM), 95.5% (active); in test [2] (setting [7]), 0% (inactive); in test [2] (setting [8]), 67% (inactive); in test [2] (at 50.0 µM) it was 97.3% (active). Moreover, the growth inhibition is 13% (inactive) in test [3] (setting [7]); 82% (active) in test [3] (setting [8]); 97.2% (active) in test [3] (at 50.0 µM); 0% (inactive) in test [4] (setting [7]); 55% (inactive) in test [4] (setting [8]); 99.5% (active) in test [4] (at 50.0 µM). For the same compound, the growth inhibition in test [5] (setting [7]) was -3% (inactive); in test [5] (setting [8]) it was 82% (active); in test [5] (at 50.0 µM) it was 93.2% (active); in test [6] (setting [7]) it was 13% (inactive); in test [6] (setting [8]), 83% (active); in test [6] (at 50.0 µM), 97.1% (active).
With `COc1cc(OC)c(OC)cc1/C=C/[N+](=O)[O-]`, the growth inhibition in test [1] (setting [7]) was 35% (inactive); in test [1] (setting [8]), 64% (inactive); in test [1] (at 50.0 µM) it was 85.9% (active); in test [2] (setting [7]), 24% (inactive); in test [2] (setting [8]), 85% (active); in test [2] (at 50.0 µM) it was 90.9% (active). Also, the growth inhibition in test [3] (setting [7]) is 46% (inactive); in test [3] (setting [8]) it was 85% (active); in test [3] (at 50.0 µM), 90.8% (active); in test [4] (setting [7]), 9% (inactive); in test [4] (setting [8]), 39% (inactive); in test [4] (at 50.0 µM), 77.8% (active). Besides, the growth inhibition in test [5] (setting [7]) is 12% (inactive); in test [5] (setting [8]), 67% (inactive); in test [5] (at 50.0 µM) it was 94.8% (active); in test [6] (setting [7]), 71% (active); in test [6] (setting [8]), 91% (active); in test [6] (at 50.0 µM) it was 92% (active).
Regarding `CC(=O)[O][Hg][c]1cc2c(cc1O)Cc1cc([N+](=O)[O-])ccc1-2`, the growth inhibition in test [1] (setting [7]) was 95% (active); in test [1] (setting [8]), 98% (active); in test [1] (at 50.0 µM), 93.5% (active); in test [2] (setting [7]) it was 99% (active); in test [2] (setting [8]) it was 99% (active); in test [2] (at 50.0 µM), 98% (active). In addition, the growth inhibition in test [3] (setting [7]) is 99% (active); in test [3] (setting [8]), 99% (active); in test [3] (at 50.0 µM), 86.2% (active); in test [4] (setting [7]), 76% (active); in test [4] (setting [8]), 98% (active); in test [4] (at 50.0 µM) it was 94.1% (active). The growth inhibition in test [5] (setting [7]) was 99% (active); in test [5] (setting [8]), 98% (active); in test [5] (at 50.0 µM) it was 97.6% (active); in test [6] (setting [7]), 99% (active); in test [6] (setting [8]), 99% (active); in test [6] (at 50.0 µM), 96.5% (active).
On to `CCCCCCCCCCCC1CCCC(C)N1` (centres undefined), for which the growth inhibition in test [1] (setting [7]) is 8% (inactive) and 28% (inactive); in test [1] (setting [8]) it was 98% (active) and 92% (active); in test [1] (at 50.0 µM), 91.1% (active) and 91.6% (active); in test [2] (setting [7]), 19% (inactive) and 26% (inactive); in test [2] (setting [8]), 98% (active) and 88% (active); in test [2] (at 50.0 µM), 93.3% (active). Also, the growth inhibition in test [3] (setting [7]) is 17% (inactive) and 32% (inactive); in test [3] (setting [8]) it was 98% (active) and 90% (active); in test [3] (at 50.0 µM), 93.3% (active) and 92.5% (active); in test [4] (setting [7]) it was 10% (inactive) and 49% (inactive); in test [4] (setting [8]) it was 94% (active) and 95% (active); in test [4] (at 50.0 µM), 90.5% (active) and 91% (active). The growth inhibition in test [5] (setting [7]) is 24% (inactive) and 32% (inactive); in test [5] (setting [8]), 97% (active) and 85% (active); in test [5] (at 50.0 µM) it was 91.8% (active) and 91.5% (active); in test [6] (setting [7]), 13% (inactive) and 36% (inactive); in test [6] (setting [8]), 98% (active) and 86% (active); in test [6] (at 50.0 µM), 92.1% (active) and 91.3% (active).
On to `CCCCCCCCCCCCCCCC[N+](C)(C)CCBr`, for which the growth inhibition in test [1] (setting [7]) is 99% (active); in test [1] (setting [8]), 98% (active); in test [1] (at 50.0 µM) it was 89.2% (active) and 98.8% (active); in test [2] (setting [7]) it was 99% (active); in test [2] (setting [8]), 99% (active); in test [2] (at 50.0 µM), 92.5% (active) and 99.2% (active). Also, the growth inhibition in test [3] (setting [7]) was 99% (active); in test [3] (setting [8]), 99% (active); in test [3] (at 50.0 µM) it was 87.2% (active) and 99.3% (active); in test [4] (setting [7]), 99% (active); in test [4] (setting [8]), 99% (active); in test [4] (at 50.0 µM), 89.2% (active) and 99.2% (active). Moreover, the growth inhibition in test [5] (setting [7]) was 99% (active); in test [5] (setting [8]) it was 99% (active); in test [5] (at 50.0 µM) it was 82.3% (active) and 99.1% (active); in test [6] (setting [7]) it was 98% (active); in test [6] (setting [8]), 98% (active); in test [6] (at 50.0 µM), 92.3% (active) and 99.2% (active).
